Records with an inconclusive call do not appear. Calls of active or inactive are those of the source. Unless noted, calls come from the whole dose curve; as a rule, active = well fitted curve in either direction with a large enough effect (not every such curve was filed as active); inconclusive = small, poorly fitted or top-dose-only effect, or another doubt; inactive = flat fitted curve, though single readings scatter.
Key:
[1] = target: Lysosomal acid glucosylceramidase (Homo sapiens) (UniProt P04062); experiment: Glucocerebrosidase-p2 (AID 348; in the data active = potency below about 10 µM; note: potency is the fitted concentration of half-maximal effect); details: purified GBA, blue fluorogenic substrate, 40 min
In short: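 Compounds titrated from 0.6 nM upwards against 0.2 nM enzyme in pH 5.9 citric acid/KH2PO4, taurocholate, tween-20; blue fluorogenic substrate 80 uM, 40 min room temperature, stopped and read Ex 365/Em 440 for AC50.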

[2] = AP1 Signaling Pathway (AID 357); details: ME-180 AP-1-bla reporter, EGF-induced, beta-lactamase ratio, 5 h; at 7.69 µM (top of the series) unless noted;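 note: ME-180 reporter cells stimulated with EGF at its EC50 level; % is set by controls: 0 for no effect and ±100 for the full control effect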
In short: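 AP-1-bla ME-180 cells, Opti-MEM + 0.5% dialyzed FBS, plated overnight 37 °C. Cpd titration + EC50 EGF, 5 h 37 °C. CCF4 2.5 h RT; ex 405, em 460/530 ratio → %activity, AC50.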

[3] = target: Cytochrome P450 1A2 (Homo sapiens) (UniProt P05177); experiment: p450-cyp1a2 (AID 410; calls by dose curve; note: potency is the fitted concentration of half-maximal effect;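 for activity change, negative = inhibition: -100% = full effect of reference inhibitor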); details: recombinant CYP1A2, luciferin-ME demethylation, luminescence; series mostly up to 11.4 µM
In short: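 20nM CYP1A2 with 100uM Luciferin-ME (at Km) in 100mM KPO4; compound preincubated 10 min, NADPH regeneration added, 60 min at room temperature. Luciferin quantified by luminescence after detection reagent; normalized to 57 uM furafylline.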

[4] = NFAT Signaling Pathway (AID 444); details: Jurkat NFAT-bla M1, carbachol, beta-lactamase ratio, 5 h; at 7.69 µM (top of the series) unless noted;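 note: carbachol stimulus at about its EC50 of 1 µM final; % is set by controls: 0 for no effect and ±100 for the full control effect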
In short: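 Read-out: CCF4 FRET ratio (460 nm/530 nm) after 1 h RT dye loading, used for %activity and AC50 from titration series. Cells: Jurkat NFAT-β-lactamase/M1 line, treated with compound plus 1 uM carbachol for 5 h, 37 °C.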

[5] = target: Glucocorticoid receptor (Homo sapiens) (UniProt P04150); experiment: GR-GFP Redistribution (AID 450;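 active = compounds whose dose series gives a full or clear partial fitted curve of increased nuclear translocation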; note: potency is the fitted concentration of half-maximal effect); details: U2OS GR-GFP nuclear translocation, laser cytometry, 2 h
[6] = target: Glucocorticoid receptor (Homo sapiens) (UniProt P04150); experiment: GR-EFC Redistribution (AID 451; calls by dose curve; note: potency is the fitted concentration of half-maximal effect); details: CHO-K1 GR-EFC translocation, beta-gal luminescence, 2 h
In short: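 Translocation of GR-ED fusion to nuclear EA restores b-gal, read by luminescence after 1 h room-temperature detection. Engineered CHO-K1 biosensor cells, 1,000/well, exposed 2 h at 37 C to titrations up to 46 uM final.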

[7] = target: Mitogen-activated protein kinase 10 (Mus musculus) (UniProt Q61831); experiment: JNK3 AlphaScreen Assay (AID 530); details: JNK3 lysate, c-Jun phosphorylation; series mostly up to 11.4 µM;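 note: kinase came from lysate of stimulated human HepG2 cells; signal reports phosphorylation of biotinylated GST-cJun 1-79 at Ser73 with 10 µM ATP; % is set by controls: 0 for no effect and ±100 for the full control effect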
In short: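 Compound titrations were preincubated 15 minutes at room temperature with substrate, antibody and pre-activated JNK3-containing HepG2 lysate. Reactions were started with 10 uM ATP and stopped with EDTA-containing bead buffer for AlphaScreen detection.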

[8] = target: 3',5'-cyclic-AMP phosphodiesterase 4B (Homo sapiens) (UniProt Q07343); experiment: qHTS Assay for Inhibitors of PDE-IV (AID 607; active = well fitted activation curve with a large enough effect in the main read-out, with a control signal flat, not every such curve was filed as active; note: % of control where 0% means no effect); details: HEK293 ACTOne CNG channel cells, membrane potential fluorescence; series mostly up to 22.9 µM
In short: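 HEK293 ACTOne cells with CNG channel (1000/well), endogenous PDE4; membrane potential dye, compounds up to 22.9 uM final. Fluorescence Ex 535/Em 590; RO 20-1724 (100 uM final) as reference.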

[9] = Stat Signaling Pathway (AID 446); details: ME-180 SIE beta-lactamase reporter, IL-6 stimulated, 5 h; at 7.69 µM (top of the series) unless noted;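 note: ME-180 cervical cancer cells given 40 pM IL-6 alongside compound; SIE-controlled beta-lactamase reporter measured as 460/530 nm FRET emission ratio; % is set by controls: 0 for no effect and ±100 for the full control effect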
In short: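 ME-180 cells carrying a SIE-driven beta-lactamase reporter are stimulated with 40 pM IL-6 for 5 h at 37C in the presence of compound. The 460/530 nm FRET substrate ratio is read after 2.5 h at RT. Data are normalised to 300 pM IL-6 and to 125 nM JAK inhibitor controls.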

[10] = target: Cytochrome P450 3A4 (Homo sapiens) (UniProt P08684); experiment: qHTS Assay for Activators of Cytochrome P450 3A4 (AID 885; active = well fitted curve in the direction sought with a large enough effect; an effect the other way counts as inactive or inconclusive; note: nearly all actives have a fitted effect of over 65% in size); details: recombinant CYP3A4, Luciferin-PPXE luminescence, 60 min; series mostly up to 11.4 µM
In short: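 Human CYP3A4 (20 nM) with Luciferin-PPXE at 25 uM (its KM) in 200 mM KPO4; 10 min compound preincubation, then NADPH regeneration and 60 min reaction at RT. Luciferin read by luminescence; normalized to 57 uM ketoconazole full inhibition.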

[11] = target: Cytochrome P450 2C19 (Homo sapiens) (UniProt P33261); experiment: qHTS Assay for Inhibitors and Substrates of Cytochrome P450 2C19 (AID 899; active = well fitted curve in the direction sought with a large enough effect; an effect the other way counts as inactive or inconclusive; note: % is set by controls: 0 for no effect and ±100 for the full control effect; nearly all actives have a fitted effect of over 60% in size); details: recombinant CYP2C19, luciferin-H EGE luminescence; series mostly up to 11.4 µM
In short: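 Luminescence readout of luciferin formed from 10uM Luciferin-H EGE (KM level) by 5 nM CYP2C19 in 50mM KPO4. 60 min NADPH-driven reaction at 37C after 10 min compound preincubation; data scaled to 57uM ketoconazole inhibition.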

Cytochrome P450 1A2 (Homo sapiens), sequence (P05177 whole entry, looked up): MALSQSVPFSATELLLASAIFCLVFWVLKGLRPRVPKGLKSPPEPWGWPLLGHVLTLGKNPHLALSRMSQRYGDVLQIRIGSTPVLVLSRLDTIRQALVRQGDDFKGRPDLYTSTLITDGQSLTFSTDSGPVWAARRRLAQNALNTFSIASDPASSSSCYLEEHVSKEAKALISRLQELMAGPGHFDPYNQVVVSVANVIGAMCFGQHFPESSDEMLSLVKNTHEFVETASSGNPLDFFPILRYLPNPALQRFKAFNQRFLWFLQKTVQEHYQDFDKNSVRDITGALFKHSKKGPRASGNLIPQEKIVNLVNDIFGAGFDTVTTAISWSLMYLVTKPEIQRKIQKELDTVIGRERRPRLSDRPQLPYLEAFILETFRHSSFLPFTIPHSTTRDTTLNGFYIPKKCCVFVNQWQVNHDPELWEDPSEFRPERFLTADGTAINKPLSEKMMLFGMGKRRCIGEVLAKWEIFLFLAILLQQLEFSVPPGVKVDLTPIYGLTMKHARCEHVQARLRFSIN
3',5'-cyclic-AMP phosphodiesterase 4B (Homo sapiens), sequence (Q07343 whole entry, looked up): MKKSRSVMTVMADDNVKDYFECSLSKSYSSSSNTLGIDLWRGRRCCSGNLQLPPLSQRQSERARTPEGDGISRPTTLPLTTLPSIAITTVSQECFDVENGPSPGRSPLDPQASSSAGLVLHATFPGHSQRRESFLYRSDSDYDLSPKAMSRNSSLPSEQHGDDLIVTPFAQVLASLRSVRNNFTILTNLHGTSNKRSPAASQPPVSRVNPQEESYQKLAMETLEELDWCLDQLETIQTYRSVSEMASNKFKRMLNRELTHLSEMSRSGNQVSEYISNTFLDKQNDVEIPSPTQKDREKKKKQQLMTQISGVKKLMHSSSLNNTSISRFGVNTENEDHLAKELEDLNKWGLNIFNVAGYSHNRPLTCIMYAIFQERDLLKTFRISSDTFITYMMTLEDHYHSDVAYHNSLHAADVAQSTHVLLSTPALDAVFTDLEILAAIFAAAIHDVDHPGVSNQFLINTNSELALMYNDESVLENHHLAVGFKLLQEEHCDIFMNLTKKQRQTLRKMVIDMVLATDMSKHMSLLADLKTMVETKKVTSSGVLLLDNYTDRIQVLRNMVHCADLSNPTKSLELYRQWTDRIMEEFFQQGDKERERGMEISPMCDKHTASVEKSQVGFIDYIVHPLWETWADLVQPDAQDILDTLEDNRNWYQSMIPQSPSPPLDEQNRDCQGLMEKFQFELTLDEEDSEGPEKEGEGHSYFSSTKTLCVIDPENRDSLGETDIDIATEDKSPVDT
Glucocorticoid receptor (Homo sapiens), sequence (P04150 whole entry, looked up, the tested form may be a part): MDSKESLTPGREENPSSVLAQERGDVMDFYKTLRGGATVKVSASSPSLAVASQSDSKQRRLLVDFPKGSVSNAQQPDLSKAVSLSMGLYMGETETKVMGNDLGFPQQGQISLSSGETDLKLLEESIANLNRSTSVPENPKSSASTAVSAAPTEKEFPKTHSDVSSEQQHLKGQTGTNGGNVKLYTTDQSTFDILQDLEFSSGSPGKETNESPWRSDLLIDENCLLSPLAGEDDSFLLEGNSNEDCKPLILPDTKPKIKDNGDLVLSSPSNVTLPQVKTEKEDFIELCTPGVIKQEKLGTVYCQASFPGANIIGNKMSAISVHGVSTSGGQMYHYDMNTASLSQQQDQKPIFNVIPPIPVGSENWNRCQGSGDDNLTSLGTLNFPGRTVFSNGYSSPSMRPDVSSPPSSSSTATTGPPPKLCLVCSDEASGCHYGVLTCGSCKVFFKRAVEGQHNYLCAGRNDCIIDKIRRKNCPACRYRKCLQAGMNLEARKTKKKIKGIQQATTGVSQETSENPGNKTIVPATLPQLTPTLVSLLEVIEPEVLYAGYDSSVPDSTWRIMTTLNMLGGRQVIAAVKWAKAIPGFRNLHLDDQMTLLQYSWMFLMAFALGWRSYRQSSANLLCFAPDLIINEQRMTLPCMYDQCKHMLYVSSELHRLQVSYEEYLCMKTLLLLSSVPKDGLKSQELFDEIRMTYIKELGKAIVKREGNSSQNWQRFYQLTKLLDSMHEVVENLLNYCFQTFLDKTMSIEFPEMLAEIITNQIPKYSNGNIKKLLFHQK
Lysosomal acid glucosylceramidase (Homo sapiens), sequence (P04062 whole entry, looked up): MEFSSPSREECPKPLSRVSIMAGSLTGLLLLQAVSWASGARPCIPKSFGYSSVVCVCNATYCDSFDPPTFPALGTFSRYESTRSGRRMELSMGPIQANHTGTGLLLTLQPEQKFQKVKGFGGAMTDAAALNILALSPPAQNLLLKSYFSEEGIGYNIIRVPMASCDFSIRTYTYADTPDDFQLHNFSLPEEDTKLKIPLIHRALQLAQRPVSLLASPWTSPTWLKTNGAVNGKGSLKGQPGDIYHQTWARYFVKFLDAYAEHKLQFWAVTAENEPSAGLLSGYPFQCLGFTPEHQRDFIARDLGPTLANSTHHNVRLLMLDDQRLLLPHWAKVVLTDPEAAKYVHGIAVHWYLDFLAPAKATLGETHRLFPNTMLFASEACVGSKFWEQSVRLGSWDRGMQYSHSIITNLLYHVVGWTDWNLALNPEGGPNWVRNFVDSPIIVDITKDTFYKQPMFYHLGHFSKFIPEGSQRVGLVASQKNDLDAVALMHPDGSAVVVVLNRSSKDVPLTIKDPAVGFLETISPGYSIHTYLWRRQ
Cytochrome P450 2C19 (Homo sapiens), sequence (P33261 whole entry, looked up): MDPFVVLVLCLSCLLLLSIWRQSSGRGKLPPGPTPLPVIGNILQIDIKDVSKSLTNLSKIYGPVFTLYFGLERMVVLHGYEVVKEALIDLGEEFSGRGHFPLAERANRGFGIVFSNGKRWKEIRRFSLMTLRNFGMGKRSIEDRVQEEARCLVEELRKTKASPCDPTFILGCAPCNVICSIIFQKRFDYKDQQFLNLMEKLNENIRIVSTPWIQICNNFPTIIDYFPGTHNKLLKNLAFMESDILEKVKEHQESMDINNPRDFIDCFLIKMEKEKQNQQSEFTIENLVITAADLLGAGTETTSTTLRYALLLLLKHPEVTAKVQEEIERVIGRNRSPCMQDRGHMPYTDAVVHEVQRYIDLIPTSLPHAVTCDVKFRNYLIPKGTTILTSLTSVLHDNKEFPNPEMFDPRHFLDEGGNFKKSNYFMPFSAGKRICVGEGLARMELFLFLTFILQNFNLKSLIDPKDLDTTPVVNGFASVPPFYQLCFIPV
Cytochrome P450 3A4 (Homo sapiens), sequence (P08684 whole entry, looked up): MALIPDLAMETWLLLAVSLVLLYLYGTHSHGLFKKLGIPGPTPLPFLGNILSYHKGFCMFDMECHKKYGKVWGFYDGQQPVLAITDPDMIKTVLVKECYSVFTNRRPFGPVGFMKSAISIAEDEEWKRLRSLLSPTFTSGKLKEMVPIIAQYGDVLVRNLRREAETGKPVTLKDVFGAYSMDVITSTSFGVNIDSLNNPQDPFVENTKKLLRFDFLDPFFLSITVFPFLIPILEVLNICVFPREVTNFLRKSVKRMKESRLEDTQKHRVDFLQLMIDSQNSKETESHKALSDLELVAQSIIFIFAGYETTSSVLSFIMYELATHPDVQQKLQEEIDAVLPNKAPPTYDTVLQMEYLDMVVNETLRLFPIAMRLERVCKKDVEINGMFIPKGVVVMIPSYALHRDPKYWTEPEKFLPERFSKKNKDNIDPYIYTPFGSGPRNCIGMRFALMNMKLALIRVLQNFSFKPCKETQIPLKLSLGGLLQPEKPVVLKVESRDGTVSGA

CC(C)(N)CO[C@H]1C[C@H]2CC[C@@]1(C)C2(C)C
inactive: Potency [1] > 11.4 µM | activity change, negative = inhibition [2] 4.93% | Potency [3] | activity change, negative = inhibition [4] 3.38% | Potency [5] > 46 µM | Potency [6] > 9.22 µM | Potency [7] | Potency [8]

Oc1ccc(Cn2c(-c3ccc(O)cc3)nc3ccccc32)cc1
inactive: Potency [1] > 11.4 µM | activity change, negative = inhibition [2] 0.507% | Potency [3] | activity change, negative = inhibition [4] 20.6% | Potency [5] > 46 µM | Potency [6] > 9.22 µM | Potency [7] | Potency [8]

Cc1cc(N=Cc2c(CO)cnc(C)c2O)c(N=Cc2c(CO)cnc(C)c2O)cc1C.[Zn]
inactive: Potency [1] > 11.4 µM | activity change, negative = inhibition [2] -2.68% | activity change, negative = inhibition [3] -10.4% [at 2.29 µM] | activity change, negative = inhibition [4] 14.7% | Potency [5] > 46 µM | Potency [6] > 9.22 µM | Potency [7] | Potency [8]

O=C(O)CCc1c2ccc(=O)c(O)c-2oc2c(O)c(O)ccc12
inactive: Potency [1] > 11.4 µM | activity change, negative = inhibition [2] 3.21% | activity change, negative = inhibition [3] -4% [at 2.29 µM] | activity change, negative = inhibition [4] 17.3% | Potency [5] > 46 µM | Potency [6] > 9.22 µM | Potency [7] | Potency [8]

C[C@@H](N)[C@@H](C)Cc1ccccc1
inactive: Potency [1] > 11.4 µM | activity change, negative = inhibition [2] 10.1% | Potency [3] | activity change, negative = inhibition [4] 6.03% | Potency [5] > 46 µM | Potency [6] > 9.22 µM | Potency [7] | Potency [8]

CO[C@@H]1/C=C\O[C@]2(C)Oc3c(C)c(O)c4c(O)c(cc(O)c4c3C2=O)NC(=O)/C(C)=C\C=C/[C@H](C)[C@@H](O)[C@H](C)[C@H](O)[C@H](C)[C@H](OC(C)=O)[C@@H]1C
inactive: Potency [1] > 11.4 µM | activity change, negative = inhibition [2] 1.83% | Potency [3] | activity change, negative = inhibition [4] -26.6% | activity, negative = inhibition [9] -1.99% | Potency [7] | Potency [8] | Potency [10]

O=C(O)CNC(=O)c1ccccc1O
inactive: Potency [1] > 11.4 µM | activity change, negative = inhibition [2] 6.2% | activity change, negative = inhibition [4] 10.4% | Potency [5] > 46 µM | Potency [6] > 9.22 µM | Potency [7] | Potency [8]
active: Potency [3] 5.01 µM

CC(C)NC[C@@H](O)c1ccc(O)c2ncccc12
inactive: Potency [1] > 11.4 µM | activity change, negative = inhibition [2] -5.62% | activity change, negative = inhibition [3] -12.1% [at 2.29 µM] | activity change, negative = inhibition [4] 14% | Potency [5] > 46 µM | Potency [6] > 9.22 µM | Potency [7] | Potency [8] | Potency [11]

From PubChem BioAssay (NCATS)
